These results are taken from PubChem BioAssay (NCI).

This is part of a sample that, as a whole, favours compounds with a hit. Of some 83,000 tested, about 20% had one in any assay.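 Testing used 96-well plates and a 48-hour single-concentration exposure. Example: -40 means 40% of the starting cells died.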 Calls of active or inactive are those of the source. How the source made its calls: active means growth percent below 10; inactive means the rest.

In the first test the test system is IGROV1 ovarian. Nature of the test: NCI-60 one-dose screen, 48 h (100 = growth as untreated, 0 = no growth, -100 = all killed). Particulars: 10 µM unless noted.
As to `COc1ccc(-c2nc(SCC(C)C)nc(N/N=C\c3cccc([N+](=O)[O-])c3)c2C#N)cc1`, the growth was 31.4% (inactive).

Take `C=C1C(=O)O[C@@H]2C[C@@H](C)CCC(=O)[C@](C)(OC(C)=O)C[C@H](OC(=O)/C(C)=C\C)[C@@H]12`: the growth is 89.2% (inactive).

With `C=C1C(=O)O[C@@H]2C[C@@H](C)/C=C\C(=O)[C@](C)(OC(C)=O)C[C@H](OC(=O)/C(C)=C\C)[C@@H]12`, the growth was -19.7% (active).

With `CCCCCCNC(=O)Oc1ccc(/C(=C(/C)c2ccc(OC)cc2)c2ccc(OCCN3CCCC3)cc2)cc1`, the growth was 65.7% (inactive).

For the compound `CN(C)c1ccc(/C=N/Nc2nc(N/N=C/c3ccc(N(C)C)cc3)nc(N3CCOCC3)n2)cc1`, the growth is 94.6% (inactive).

On to `COc1ccc(-c2oc3cc(O)cc(O)c3c(=O)c2OC)cc1O`, for which the growth was 39.8% (inactive).

For another test, the system named is OVCAR-3 ovarian. The description is as above. The following applies: 10 µM unless noted.
On to `O=C(COc1ccc(/C=C2\SC(=O)NC2=O)cc1)Nc1ccc(C(=O)/C=C/c2cc3ccccc3nc2Cl)cc1`, for which the growth is 85.5% (inactive).

As for `O=C(COc1cccc2cccnc12)Nc1ccc(C(=O)/C=C/c2ccc(Cl)cc2)cc1`, the growth was 100% (inactive).

Turning to `Oc1ccc(CSc2nnc(-c3ccc(Br)cc3)n2-c2ccccc2)c2cccnc12`, the growth is 41.5% (inactive).

Take `COc1ccccc1N1CCN(C2=NN=C(c3cccc(Cl)c3)c3ccccc3C2)CC1`: the growth is -31.2% (active).

Regarding `COc1ccc([C@H]2c3[nH]c4ccccc4c3C[C@@H]3C(=O)N(C4CCN(Cc5ccccc5)CC4)CC(=O)N23)c(OC)c1`, the growth is 80.4% (inactive).

For `CC1OC(O[C@@H]2[C@H](O)C(CO)OC(O[C@H]3COC(O[C@H]4CC[C@]5(C)[C@H]6CC[C@]78OC[C@@]9(CCC(C)(C)C[C@H]97)[C@H](O)C[C@@]8(C)[C@]6(C)CC[C@H]5C4(C)C)[C@@H](OC4OC(CO)[C@@H](O)[C@@H](O)[C@@H]4O)[C@@H]3O)[C@H]2OC2OC[C@@H](O)[C@@H](O)[C@@H]2O)[C@@H](O)[C@@H](O)[C@H]1O` (stereo not given in full), the growth is -89.8% (active).

With `N#Cc1c(-c2cccs2)cc(-c2cnccn2)nc1SCC(=O)NNC(=S)Nc1ccc(F)cc1`, the growth is 122% (inactive).

Turning to `NS(=O)(=O)c1ccc(Nc2nc(N/N=C/c3ccc(C(F)(F)F)cc3)nc(Nc3ccccc3)n2)cc1`, the growth was 11.7% (inactive).

For `COc1cc(CNC(=O)/C=C/c2ccccc2)ccc1OCC(=O)NO`, the growth is 104% (inactive).

As for `NS(=O)(=O)c1ccc(Nc2nc(N/N=C/c3ccc(F)cc3)nc(Nc3ccccc3)n2)cc1`, the growth is 30.4% (inactive).

Regarding `C=C1C(=O)O[C@@H]2C[C@@H](C)[C@H](OC)CC(=O)[C@](C)(OC(C)=O)C[C@H](OC(=O)/C(C)=C\C)[C@@H]12`, the growth was 21.4% (inactive).

Consider `Cc1ccc(-n2cc(/C=C/C(=O)c3ccc(S(C)(=O)=O)cc3)c(-c3ccc(S(C)(=O)=O)cc3)n2)cc1`, for which the growth was 75.9% (inactive).

On to `C=C(C)C(=O)O[C@H]1C[C@@]2(C)OC(=CC2=O)/C(C)=C\[C@H]2OC(=O)C(=C)[C@H]12`, for which the growth is -72.1% (active).

With `Oc1ccc(CSc2nnc(-c3ccc(Oc4ccccc4)cc3)o2)c2cccnc12`, the growth was -28.7% (active).

`O=c1[nH]c(CCl)nc2c1cnn2-c1ccccc1`: the growth is 100% (inactive).

With `C=C1C(=O)O[C@@H]2/C=C(/C)C3=CC(=O)[C@@](C)(C[C@H](OC(=O)/C(C)=C\C)[C@@H]12)O3`, the growth is 2.79% (active).

As for `O=C1CC2(CCOCC2)Oc2ncccc21`, the growth was -54.4% (active).

Regarding `O=C(Nc1ccc(F)cc1)c1cc(-c2ccc(F)cc2F)ccc1O`, the growth was 6.06% (active).

In the case of `O=C(O)c1ccc(-n2cc(CNc3ccc(Cl)cc3)c(-c3ccc(F)cc3)n2)cc1`, the growth was 105% (inactive).

As to `COc1cc(/C=N/n2cnc3oc(-c4ccccc4)cc3c2=N)cc(CN2CCCC2)c1O`, the growth is 104% (inactive).

In the case of `CCOC(=O)c1c(NCC(=O)Nc2cccc(Cl)c2)sc2c1CCCC2`, the growth is 82.8% (inactive).

Take `C=C1C(=O)O[C@@H]2C[C@@H](C)CCC(=O)[C@](C)(OC(C)=O)C[C@H](OC(=O)/C(C)=C\C)[C@@H]12`: the growth is 34.9% (inactive).

As for `C=C1C(=O)O[C@@H]2C[C@@H](C)/C=C\C(=O)[C@](C)(OC(C)=O)C[C@H](OC(=O)/C(C)=C\C)[C@@H]12`, the growth was -23.3% (active).

Turning to `CCCCCCNC(=O)Oc1ccc(/C(=C(/C)c2ccc(OC)cc2)c2ccc(OCCN3CCCC3)cc2)cc1`, the growth was 89.8% (inactive).

For the compound `CN(C)c1ccc(/C=N/Nc2nc(N/N=C/c3ccc(N(C)C)cc3)nc(N3CCOCC3)n2)cc1`, the growth is 109% (inactive).

As for `COc1ccc(-c2oc3cc(O)cc(O)c3c(=O)c2OC)cc1O`, the growth is -7.51% (active).

The test system of another test is HS 578T breast. The description is as above. The following applies: 10 µM unless noted.
`O=C(COc1ccc(/C=C2\SC(=O)NC2=O)cc1)Nc1ccc(C(=O)/C=C/c2cc3ccccc3nc2Cl)cc1`: the growth is 78.8% (inactive).

On to `CC(C)Sc1nc(NC2CC2)c(C#N)c(-c2ccccc2)n1`, for which the growth was 68.7% (inactive).

On to `O=C(COc1cccc2cccnc12)Nc1ccc(C(=O)/C=C/c2ccc(Cl)cc2)cc1`, for which the growth is 98.8% (inactive).

On to `Oc1ccc(CSc2nnc(-c3ccc(Br)cc3)n2-c2ccccc2)c2cccnc12`, for which the growth was 13% (inactive).

For `COc1ccccc1N1CCN(C2=NN=C(c3cccc(Cl)c3)c3ccccc3C2)CC1`, the growth is 18.9% (inactive).

On to `O=C1/C(=C/c2ccc([N+](=O)[O-])cc2)SC(=Nc2ccccc2)N1Nc1ccccc1`, for which the growth is 79.1% (inactive).

As for `COc1ccc([C@H]2c3[nH]c4ccccc4c3C[C@@H]3C(=O)N(C4CCN(Cc5ccccc5)CC4)CC(=O)N23)c(OC)c1`, the growth was 82.3% (inactive).

Take `CC1OC(O[C@@H]2[C@H](O)C(CO)OC(O[C@H]3COC(O[C@H]4CC[C@]5(C)[C@H]6CC[C@]78OC[C@@]9(CCC(C)(C)C[C@H]97)[C@H](O)C[C@@]8(C)[C@]6(C)CC[C@H]5C4(C)C)[C@@H](OC4OC(CO)[C@@H](O)[C@@H](O)[C@@H]4O)[C@@H]3O)[C@H]2OC2OC[C@@H](O)[C@@H](O)[C@@H]2O)[C@@H](O)[C@@H](O)[C@H]1O` (stereo not given in full): the growth is -54.4% (active).

For `N#Cc1c(-c2cccs2)cc(-c2cnccn2)nc1SCC(=O)NNC(=S)Nc1ccc(F)cc1`, the growth was 109% (inactive).

On to `O=C1NC(=O)c2c1c1c3ccccc3ccc1c1[nH]c3ccccc3c21`, for which the growth is 12.7% (inactive).

Take `COc1ccc(-c2ccc3c4c(cccc24)C(=O)N(N2C(=O)c4cccc5cccc(c45)C2=O)C3=O)cc1`: the growth is 101% (inactive).

In the case of `NS(=O)(=O)c1ccc(Nc2nc(N/N=C/c3ccc(C(F)(F)F)cc3)nc(Nc3ccccc3)n2)cc1`, the growth is 8.82% (active).

On to `COc1cc(CNC(=O)/C=C/c2ccccc2)ccc1OCC(=O)NO`, for which the growth was 109% (inactive).

Regarding `NS(=O)(=O)c1ccc(Nc2nc(N/N=C/c3ccc(F)cc3)nc(Nc3ccccc3)n2)cc1`, the growth is 40.6% (inactive).

On to `C=C1C(=O)O[C@@H]2C[C@@H](C)[C@H](OC)CC(=O)[C@](C)(OC(C)=O)C[C@H](OC(=O)/C(C)=C\C)[C@@H]12`, for which the growth is 103% (inactive).

On to `O=C(c1ccc(O)cc1)[C@@H]1[C@@H]2CCCN2[C@@]2(C(=O)N(C(=O)c3ccc(F)cc3)c3ccccc32)[C@H]1c1ccc(F)cc1`, for which the growth is 105% (inactive).

As to `Cc1ccc(-n2cc(/C=C/C(=O)c3ccc(S(C)(=O)=O)cc3)c(-c3ccc(S(C)(=O)=O)cc3)n2)cc1`, the growth is 103% (inactive).

As to `Cc1ccc(Cc2cnc(NC(=O)/C(C#N)=C/c3ccc(-c4ccc(Cl)cc4)o3)s2)cc1`, the growth was 102% (inactive).

Take `C=C(C)C(=O)O[C@H]1C[C@@]2(C)OC(=CC2=O)/C(C)=C\[C@H]2OC(=O)C(=C)[C@H]12`: the growth was 21.9% (inactive).

As to `CCN(CC)CCN1C(=O)c2c(c3c4cc(Br)ccc4[nH]c3c3ccc4ccccc4c23)C1=O`, the growth is -4.17% (active).

Consider `Oc1ccc(CSc2nnc(-c3ccc(Oc4ccccc4)cc3)o2)c2cccnc12`, for which the growth is 10.4% (inactive).

Turning to `O=C1c2c(c3c4cccnc4[nH]c3c3ccc4ccccc4c23)C(=O)N1CCN1CCOCC1`, the growth was 82.1% (inactive).

`O=c1[nH]c(CCl)nc2c1cnn2-c1ccccc1`: the growth is 111% (inactive).

On to `C=C1C(=O)O[C@@H]2/C=C(/C)C3=CC(=O)[C@@](C)(C[C@H](OC(=O)/C(C)=C\C)[C@@H]12)O3`, for which the growth was 46.5% (inactive).

`O=C1CC2(CCOCC2)Oc2ncccc21`: the growth is 95.2% (inactive).

As to `O=C(Nc1ccc(F)cc1)c1cc(-c2ccc(F)cc2F)ccc1O`, the growth is 6.19% (active).

Take `COc1ccc(/C=N\NC(=O)c2ccc3nc(-c4ccc(Br)cc4)[nH]c3c2)cc1`: the growth is 14.8% (inactive).

With `O=C(O)c1ccc(-n2cc(CNc3ccc(Cl)cc3)c(-c3ccc(F)cc3)n2)cc1`, the growth was 100% (inactive).

In the case of `COc1cc(/C=N/n2cnc3oc(-c4ccccc4)cc3c2=N)cc(CN2CCCC2)c1O`, the growth was 63.6% (inactive).

With `CCOC(=O)c1c(NCC(=O)Nc2cccc(Cl)c2)sc2c1CCCC2`, the growth is 77.4% (inactive).

Consider `Cc1ccc(-c2csc(N/N=C/c3nc4ccccc4n3C3CC3)n2)cc1`, for which the growth is 88.5% (inactive).

Turning to `C#C[C@]1(O)CC[C@H]2[C@@H]3CC=C4c5sc(Nc6cccc(C)n6)nc5CC[C@]4(C)[C@H]3CC[C@@]21C`, the growth is -15.8% (active).

On to `COc1ccc(-c2nc(SCC(C)C)nc(N/N=C\c3cccc([N+](=O)[O-])c3)c2C#N)cc1`, for which the growth was 43% (inactive).

Take `C=C1C(=O)O[C@@H]2C[C@@H](C)CCC(=O)[C@](C)(OC(C)=O)C[C@H](OC(=O)/C(C)=C\C)[C@@H]12`: the growth is 101% (inactive).

`C=C1C(=O)O[C@@H]2C[C@@H](C)/C=C\C(=O)[C@](C)(OC(C)=O)C[C@H](OC(=O)/C(C)=C\C)[C@@H]12`: the growth was 19.1% (inactive).

Turning to `CCCCCCNC(=O)Oc1ccc(/C(=C(/C)c2ccc(OC)cc2)c2ccc(OCCN3CCCC3)cc2)cc1`, the growth was 83.7% (inactive).

As for `CN(C)c1ccc(/C=N/Nc2nc(N/N=C/c3ccc(N(C)C)cc3)nc(N3CCOCC3)n2)cc1`, the growth is 97.6% (inactive).

As to `COc1ccc(-c2oc3cc(O)cc(O)c3c(=O)c2OC)cc1O`, the growth is 11.2% (inactive).
